From PubChem BioAssay (EPA / NIEHS)
Calls of active or inactive are those of the source. The calls were made as follows: active = hit-call score of the fitted dose curve at least 0.9, where 1 is the maximum; inactive = score below 0.9.

Experiments:
[1] = ATG_GLI_CIS: Attagene CIS-FACTORIAL HepG2 Assay for human Zinc Finger Protein GLI1 (AID 2282945); settings: HepG2, Attagene cis-factorial reporter mRNA, GLI element; actives raise or lower the signal
How it was run: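 Bidirectional curve fits relative to DMSO, using reporter mRNA levels from RT-PCR plus capillary electrophoresis. Cells were HepG2 transiently carrying cis-regulated reporter constructs, harvested 24 h after dosing.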

[2] = ATG_GRE_CIS: Attagene CIS-FACTORIAL HepG2 Assay for human Glucocorticoid Response Elements (GRE) (AID 2282947); settings: HepG2 GRE cis-reporter, Attagene multiplex mRNA; actives raise or lower the signal
How it was run: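 Multiplexed cis-reporter mRNA induction, HepG2, 24 h post-dose. RT-PCR, FAM-labelled, HpaI-digested amplicons by CE. Bidirectional fit vs DMSO.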

[3] = ATG_ISRE_CIS: Attagene CIS-FACTORIAL HepG2 Assay for human Interferon Regulatory Factor 1 (IRF1) binding to an Interferon-Stimulated Response Element (ISRE) (AID 2282948); settings: HepG2 ISRE cis-reporter (Attagene), mRNA transcription readout; actives raise or lower the signal
How it was run: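 Uses HepG2 liver cells transfected with cis-regulated reporters and measures mRNA 24 h post-dosing through RT-PCR, primer-extension labelling and capillary electrophoresis, with DMSO as negative control.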

[4] = ATG_M_32_CIS: Attagene CIS-FACTORIAL HepG2 Assay for M32 Transcription Factor (Internal Marker) (AID 2282949); settings: HepG2 Attagene cis-factorial M32 reporter, mRNA; actives raise or lower the signal;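 also: background control marker of the multiplexed CIS panel rather than a real target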
How it was run: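 Using DMSO as baseline, bidirectional curve fits were applied to reporter mRNA signals. These came from transiently transfected HepG2 cells exposed for 24 h, with RNA analysed by RT-PCR, FAM primer extension, HpaI digestion and CE.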

[5] = ATG_M_06_CIS: Attagene CIS-FACTORIAL HepG2 Assay for M06 Transcription Factor (Internal Marker) (AID 2282950); settings: HepG2 Attagene CIS-FACTORIAL M06 internal marker reporter; actives raise or lower the signal
How it was run: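 Cells (HepG2, transiently carrying cis-driven reporter units) receive chemical for 24 h before RNA isolation. Reporter cDNA is PCR-amplified, FAM-labelled by primer extension, HpaI-digested and sized on a capillary analyser.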

[6] = molecular target: Hypoxia-inducible factor 1-alpha (Homo sapiens) (UniProt Q16665); assay: ATG_HIF1a_CIS: Attagene CIS-FACTORIAL HepG2 Assay for human Hypoxia Inducible Factor 1 (HIF1A) (AID 2282951); settings: HepG2 Attagene cis-factorial HIF1a reporter transcription; actives raise or lower the signal
Sequence of Hypoxia-inducible factor 1-alpha (Homo sapiens) (Q16665 whole entry, looked up): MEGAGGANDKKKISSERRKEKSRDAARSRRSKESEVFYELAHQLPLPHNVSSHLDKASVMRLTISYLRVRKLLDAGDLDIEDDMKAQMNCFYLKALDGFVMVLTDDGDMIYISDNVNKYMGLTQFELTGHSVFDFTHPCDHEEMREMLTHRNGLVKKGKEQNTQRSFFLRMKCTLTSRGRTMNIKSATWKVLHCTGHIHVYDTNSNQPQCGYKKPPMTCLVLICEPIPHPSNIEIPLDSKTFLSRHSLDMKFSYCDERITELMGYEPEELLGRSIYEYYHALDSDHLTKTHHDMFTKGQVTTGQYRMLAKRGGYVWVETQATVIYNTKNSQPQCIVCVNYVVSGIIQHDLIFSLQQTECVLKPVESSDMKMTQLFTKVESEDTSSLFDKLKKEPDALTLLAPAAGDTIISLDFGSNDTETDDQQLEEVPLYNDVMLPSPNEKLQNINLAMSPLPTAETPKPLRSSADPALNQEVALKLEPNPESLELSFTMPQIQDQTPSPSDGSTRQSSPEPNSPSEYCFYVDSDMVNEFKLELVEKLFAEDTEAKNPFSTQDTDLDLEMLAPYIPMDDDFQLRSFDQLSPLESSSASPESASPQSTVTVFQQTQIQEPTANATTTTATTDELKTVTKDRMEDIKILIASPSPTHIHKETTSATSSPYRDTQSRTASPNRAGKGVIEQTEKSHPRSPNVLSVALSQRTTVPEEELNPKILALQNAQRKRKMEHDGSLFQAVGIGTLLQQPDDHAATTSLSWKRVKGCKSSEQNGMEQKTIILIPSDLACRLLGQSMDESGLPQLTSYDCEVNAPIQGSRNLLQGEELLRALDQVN
How it was run: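 Fluorescence intensity of capillary-separated, 6-FAM-labelled reporter amplicons gives mRNA induction in HepG2 cells carrying transfected cis-promoter reporter units; cells exposed 24 h, responses fitted up or down from DMSO.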

[7] = molecular target: Hepatocyte nuclear factor 6 (Homo sapiens) (UniProt Q9UBC0); assay: ATG_HNF6_CIS: Attagene CIS-FACTORIAL HepG2 Assay for human Hepatocyte Nuclear Factor 6 (HNF6) (AID 2282952); settings: HepG2 Attagene cis-factorial HNF6 reporter transcription; actives raise or lower the signal
Sequence of Hepatocyte nuclear factor 6 (Homo sapiens) (Q9UBC0 whole entry, looked up, the tested form may be a part): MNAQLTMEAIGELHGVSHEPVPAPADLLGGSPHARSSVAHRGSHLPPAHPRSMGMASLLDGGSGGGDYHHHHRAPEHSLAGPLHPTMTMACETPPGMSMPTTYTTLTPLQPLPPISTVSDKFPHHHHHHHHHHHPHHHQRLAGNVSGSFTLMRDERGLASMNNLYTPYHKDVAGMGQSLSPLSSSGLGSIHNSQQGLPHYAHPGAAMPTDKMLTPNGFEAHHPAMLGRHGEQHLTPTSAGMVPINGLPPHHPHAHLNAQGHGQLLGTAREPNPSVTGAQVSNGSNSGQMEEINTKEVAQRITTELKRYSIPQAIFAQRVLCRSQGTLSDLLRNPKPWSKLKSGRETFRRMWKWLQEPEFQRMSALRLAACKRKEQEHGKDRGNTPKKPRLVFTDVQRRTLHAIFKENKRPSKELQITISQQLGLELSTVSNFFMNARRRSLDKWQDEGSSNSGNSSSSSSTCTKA
How it was run: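 Twenty-four-hour chemical treatment of reporter-transfected HepG2 cells precedes RNA isolation, DNase-treated reverse transcription and PCR of reporter sequences. Labelled fragments are sized by capillary electrophoresis and fitted bidirectionally versus DMSO.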

[8] = molecular target: Heat shock factor protein 1 (Homo sapiens) (UniProt Q00613); assay: ATG_HSE_CIS: Attagene CIS-FACTORIAL HepG2 Assay for human Heat Shock Transcription Factor 1 (HSE) (AID 2282953); settings: HepG2 HSE cis-reporter, Attagene RNA transcription; actives raise or lower the signal
Sequence of Heat shock factor protein 1 (Homo sapiens) (Q00613 whole entry, looked up): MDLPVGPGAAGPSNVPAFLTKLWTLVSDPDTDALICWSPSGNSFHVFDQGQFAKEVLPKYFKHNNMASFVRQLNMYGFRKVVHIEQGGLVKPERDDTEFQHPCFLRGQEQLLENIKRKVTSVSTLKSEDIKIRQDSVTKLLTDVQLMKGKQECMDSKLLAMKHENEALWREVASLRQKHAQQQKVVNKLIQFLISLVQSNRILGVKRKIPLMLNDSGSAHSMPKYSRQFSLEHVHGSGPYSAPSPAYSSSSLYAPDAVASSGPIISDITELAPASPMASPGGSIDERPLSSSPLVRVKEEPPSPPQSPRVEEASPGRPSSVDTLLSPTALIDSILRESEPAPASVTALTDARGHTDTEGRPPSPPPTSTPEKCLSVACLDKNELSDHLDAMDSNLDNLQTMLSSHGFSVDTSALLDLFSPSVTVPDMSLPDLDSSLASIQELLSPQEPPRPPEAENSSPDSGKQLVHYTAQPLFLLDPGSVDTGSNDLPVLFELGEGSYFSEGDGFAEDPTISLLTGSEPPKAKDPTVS
How it was run: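 Liver-derived HepG2 cells carry transiently introduced multiple reporter units governed by cis promoters. Reporter RNA measured 24 h post-dose through reverse transcription, PCR amplification, fluorescent labelling and capillary electrophoresis, normalised to DMSO.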

[9] = ATG_MRE_CIS: Attagene CIS-FACTORIAL HepG2 Assay for human Metal Responsive Element (MRE) (AID 2282954); settings: HepG2 MRE cis-reporter transcription, Attagene multiplex; actives raise or lower the signal
How it was run: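 Multiplexed cis-reporter assay in human HepG2 liver cells, 24 h incubation with test chemical. Reporter transcripts measured by RT-PCR and capillary electrophoresis; values from bidirectional curve fitting versus DMSO.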

[10] = ATG_PBREM_CIS: Attagene CIS-FACTORIAL HepG2 Assay for human Phenobarbital-responsive Enhancer Module (PBREM) (AID 2282955); settings: HepG2 PBREM cis-reporter, Attagene multiplexed transcription; actives raise or lower the signal
How it was run: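 Cells were transfected with cis-element reporter units and treated for 24 h, after which RNA was extracted and reporter transcripts measured by RT-PCR and capillary electrophoresis.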

[11] = molecular target: Paired box protein Pax-6 (Homo sapiens) (UniProt P26367); assay: ATG_Pax6_CIS: Attagene CIS-FACTORIAL HepG2 Assay for human Paired Box 6 (PAX6) (AID 2282956); settings: HepG2 CIS-FACTORIAL PAX6 reporter transcription, RNA readout; actives raise or lower the signal
Sequence of Paired box protein Pax-6 (Homo sapiens) (P26367 whole entry, looked up): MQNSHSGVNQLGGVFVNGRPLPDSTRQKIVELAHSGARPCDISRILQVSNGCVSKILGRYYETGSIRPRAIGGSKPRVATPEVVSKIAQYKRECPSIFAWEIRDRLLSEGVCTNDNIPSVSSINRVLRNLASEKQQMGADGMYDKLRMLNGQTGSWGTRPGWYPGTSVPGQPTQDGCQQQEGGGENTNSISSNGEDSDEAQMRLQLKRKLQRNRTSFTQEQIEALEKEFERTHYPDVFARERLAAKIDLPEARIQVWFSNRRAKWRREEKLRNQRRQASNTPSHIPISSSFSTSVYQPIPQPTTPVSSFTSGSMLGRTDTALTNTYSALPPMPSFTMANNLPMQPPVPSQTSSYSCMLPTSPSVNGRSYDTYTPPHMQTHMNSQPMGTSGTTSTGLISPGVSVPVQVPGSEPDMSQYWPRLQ
How it was run: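 DMSO-referenced bidirectional fits of reporter mRNA fluorescence; HepG2 with transient cis-promoter MRTUs, 24 h post-dose, RT-PCR plus capillary electrophoresis detection.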

[12] = ATG_PXRE_CIS: Attagene CIS-FACTORIAL HepG2 Assay for human Pregnane X Receptor Element (PXRE) (AID 2282957); settings: HepG2 Attagene CIS-FACTORIAL PXRE reporter, mRNA; actives raise or lower the signal
How it was run: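 Bidirectional activity, baselined to DMSO, derived from reporter mRNA fluorescence (RT-PCR plus capillary electrophoresis) in HepG2 cells bearing cis-promoter reporter units, 24 h exposure.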

[13] = ATG_PPRE_CIS: Attagene CIS-FACTORIAL HepG2 Assay for human Peroxisome Proliferator-activated Response Element (PPRE) (AID 2282958); settings: HepG2 PPRE cis-element reporter, Attagene transcription factor profiling; actives raise or lower the signal
How it was run: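 In this cell-based multiplex, a PPRE cis element drives a reporter sequence in transiently transfected HepG2 cells. Following 24 h treatment, labeled cDNA amplicons are sized and quantified by capillary electrophoresis, with DMSO defining baseline.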

[14] = ATG_RORE_CIS: Attagene CIS-FACTORIAL HepG2 Assay for human RAR-related Orphan Receptor Element (RORE) (AID 2282959); settings: HepG2 Attagene cis-factorial RORE reporter, mRNA; actives raise or lower the signal
How it was run: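 Endogenous factor activity at a cis response element is read as reporter transcript levels in HepG2 cells, 24 h post-dose. Transcripts are quantified by RT-PCR with capillary electrophoresis, and data fitted in both directions against DMSO.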

[15] = ATG_Sox_CIS: Attagene CIS-FACTORIAL HepG2 Assay for human SRY-box transcription factor (SOX) (AID 2282960); settings: HepG2 Attagene cis-factorial SOX reporter, mRNA; actives raise or lower the signal
How it was run: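 Measures mRNA induction of a SOX1-associated reporter in HepG2 after 24 h dosing. Fluorescently labelled RT-PCR fragments are separated by capillary electrophoresis, and gain or loss relative to DMSO control is fitted.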

[16] = ATG_SREBP_CIS: Attagene CIS-FACTORIAL HepG2 Assay for human Sterol Regulatory Element Binding (SREBP) (AID 2282962); settings: HepG2 Attagene cis-factorial SREBP reporter, mRNA; actives raise or lower the signal
How it was run: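 In this cis-format assay, HepG2 liver cells express reporters controlled by promoter elements responsive to native transcription factors. Exposure lasts 24 h; reporter mRNA fluorescence from capillary electrophoresis gives the signal, fitted bidirectionally against DMSO.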

[17] = molecular target: Signal transducer and activator of transcription 3 (Homo sapiens) (UniProt P40763); assay: ATG_STAT3_CIS: Attagene CIS-FACTORIAL HepG2 Assay for human Signal Transducer and Activator of Transcription 3 (STAT3) (AID 2282963); settings: HepG2, Attagene cis-factorial STAT3 reporter transcription; actives raise or lower the signal
Sequence of Signal transducer and activator of transcription 3 (Homo sapiens) (P40763 whole entry, looked up): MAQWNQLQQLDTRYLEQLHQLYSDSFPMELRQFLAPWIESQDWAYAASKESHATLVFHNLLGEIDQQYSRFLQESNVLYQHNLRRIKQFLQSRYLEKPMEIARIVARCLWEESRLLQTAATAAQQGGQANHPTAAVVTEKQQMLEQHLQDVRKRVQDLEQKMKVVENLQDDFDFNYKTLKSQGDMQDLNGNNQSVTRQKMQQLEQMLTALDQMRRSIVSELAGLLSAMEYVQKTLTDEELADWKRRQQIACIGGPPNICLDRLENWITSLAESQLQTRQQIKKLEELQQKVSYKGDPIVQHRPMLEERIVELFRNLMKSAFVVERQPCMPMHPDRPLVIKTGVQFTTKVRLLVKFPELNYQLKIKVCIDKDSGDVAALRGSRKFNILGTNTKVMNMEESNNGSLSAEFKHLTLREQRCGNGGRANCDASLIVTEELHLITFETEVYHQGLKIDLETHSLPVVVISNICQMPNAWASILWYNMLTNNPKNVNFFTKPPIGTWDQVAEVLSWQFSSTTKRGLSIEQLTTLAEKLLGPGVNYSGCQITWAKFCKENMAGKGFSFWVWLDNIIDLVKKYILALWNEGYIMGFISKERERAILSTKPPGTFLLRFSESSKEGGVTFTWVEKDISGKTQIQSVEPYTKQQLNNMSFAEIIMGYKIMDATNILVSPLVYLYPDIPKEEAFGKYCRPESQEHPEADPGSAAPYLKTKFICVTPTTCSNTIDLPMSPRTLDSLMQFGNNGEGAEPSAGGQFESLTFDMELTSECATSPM
How it was run: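 Cis-factorial format: endogenous transcription factors in HepG2 drive transfected reporter units. After 24 h treatment, reporter RNA was reverse-transcribed, amplified, FAM-labelled and HpaI-digested before CE analysis; activity scored in both directions against DMSO.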

[18] = molecular target: Transcription factor Sp1 (Homo sapiens) (UniProt P08047); assay: ATG_Sp1_CIS: Attagene CIS-FACTORIAL HepG2 Assay for human Specificity Protein 1 (Sp1) (AID 2282961); settings: HepG2 Sp1 cis-reporter transcription, actives raise or lower the signal
Sequence of Transcription factor Sp1 (Homo sapiens) (P08047 whole entry, looked up): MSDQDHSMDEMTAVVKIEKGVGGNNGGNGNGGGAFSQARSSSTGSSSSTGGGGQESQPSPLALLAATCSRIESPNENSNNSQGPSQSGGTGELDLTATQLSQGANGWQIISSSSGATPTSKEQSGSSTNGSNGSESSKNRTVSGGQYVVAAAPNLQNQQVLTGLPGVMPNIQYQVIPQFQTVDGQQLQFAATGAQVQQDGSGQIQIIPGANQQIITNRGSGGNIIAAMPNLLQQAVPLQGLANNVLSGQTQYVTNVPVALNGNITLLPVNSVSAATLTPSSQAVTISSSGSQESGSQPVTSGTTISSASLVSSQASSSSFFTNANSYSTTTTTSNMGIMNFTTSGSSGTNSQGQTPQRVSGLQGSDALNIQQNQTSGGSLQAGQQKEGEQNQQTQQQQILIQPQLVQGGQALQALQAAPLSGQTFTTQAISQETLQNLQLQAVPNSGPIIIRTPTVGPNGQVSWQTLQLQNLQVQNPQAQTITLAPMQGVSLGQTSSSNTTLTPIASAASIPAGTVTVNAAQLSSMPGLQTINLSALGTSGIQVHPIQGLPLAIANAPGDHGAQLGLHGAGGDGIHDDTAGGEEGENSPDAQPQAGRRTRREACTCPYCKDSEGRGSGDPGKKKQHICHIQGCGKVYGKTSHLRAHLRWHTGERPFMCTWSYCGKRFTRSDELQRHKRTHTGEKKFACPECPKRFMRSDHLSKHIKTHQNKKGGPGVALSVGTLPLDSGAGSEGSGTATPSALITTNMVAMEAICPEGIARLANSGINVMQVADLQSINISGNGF
How it was run: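 Cells: HepG2, transiently transfected with cis-regulated multiplexed reporters. Exposure: 24 h. Detection: reporter transcripts amplified, fluorescently labeled, restriction-digested and sized by capillary electrophoresis. Analysis: bidirectional fit relative to DMSO.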

[19] = ATG_TA_CIS: Attagene CIS-FACTORIAL HepG2 Assay for human TA Basal Promoter (AID 2282964); settings: HepG2 Attagene CIS-factorial TA basal promoter reporter; actives raise or lower the signal
How it was run: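 Background internal-marker endpoint from a 52-component HepG2 cis-reporter panel. Cells treated 24 h; reporter transcripts quantified via RT-PCR and CE fluorescence against DMSO baseline.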

Measured: outcome

O=C1CCCCCCCCCCCC(=O)OCCO1
inactive: [1] | [2] | [3] | [4] | [5] | [6] | [7] | [8] | [9] | [10] | [11] | [12] | [13] | [14] | [15] | [16] | [17]

CC/C=C\C#N
inactive: [1] | [2] | [3] | [4] | [5] | [6] | [7] | [8] | [9] | [10] | [11] | [12] | [13] | [14] | [15] | [18] | [16] | [17] | [19]

CC(C)CCOC(=O)CC(C)C
inactive: [1] | [2] | [3] | [4] | [5] | [6] | [7] | [8] | [9] | [10] | [11] | [12] | [13] | [14] | [15] | [18] | [16] | [17] | [19]

CC(=O)c1cccnc1
inactive: [1] | [2] | [3] | [4] | [5] | [6] | [7] | [9] | [10] | [11] | [12] | [13] | [14] | [15] | [18] | [16] | [17] | [19]

CCCCCCC(C)O (stereo not given)
inactive: [1] | [2] | [3] | [4] | [5] | [6] | [7] | [8] | [9] | [11] | [12] | [13] | [15] | [18] | [16] | [17] | [19]

Cc1ccncc1
inactive: [1] | [2] | [3] | [4] | [5] | [6] | [7] | [8] | [11] | [12] | [14] | [15] | [18] | [16] | [17] | [19]

C=CCOCC(O)CO (stereo not given)
inactive: [1] | [2] | [3] | [4] | [5] | [6] | [7] | [8] | [10] | [11] | [12] | [15] | [18] | [16] | [17] | [19]

CC(O)COCC(C)O (stereo not given)
inactive: [1] | [2] | [3] | [4] | [5] | [6] | [7] | [8] | [9] | [11] | [12] | [13] | [14] | [15] | [18] | [16] | [17] | [19]
